{
  "source": "the supplement of paper PMC11219838",
  "note": "A number with no mark means an inactive call.",
  "data": [
    {"system": "Caenorhabditis elegans L1 (N2)", "experiment": "survival and reproduction score of C. elegans L1 (0: 0-10 living worms, 1: 11-20, 2: 21-50, 3: >50, 4: overgrown) (score 0-4); higher = more worms, less nematicidal, active = 1 or less; extreme values may be limits of the assay", "conditions": "60 µM; 6 days; temperature: 20 °C", "procedure": "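DODA library (846 commercial 1,3,4- and 1,2,4-oxadiazole compounds plus commercial nematicide controls) screened at a single dose of 60 µM (0.6% DMSO) in 96-well plates, two biological replicates. Read-outs: C. elegans N2 L1 survival/reproduction score at day 6, 20 °C (0: 0-10 worms, 1: 11-20, 2: 21-50, 3: >50, 4: overgrown/starved). C. elegans daf-2 dauer, D. dipsaci and M. hapla J2 mobility at day 5, 20 °C, and P. penetrans mobility at day 5, 20 °C, each relative to DMSO controls. M. hapla egg hatching at day 12, 25 °C, relative to the mean of 8 DMSO wells on the same plate.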", "values": [
      {"smiles": "Clc1ccccc1OCc1nc(-c2ccccn2)no1", "survival and reproduction score": 4},
      {"smiles": "CCCOc1ccc(-c2nc(-c3ccncc3)no2)cc1", "survival and reproduction score": "0 (active)"},
      {"smiles": "CC(C)Oc1cccc(-c2nc(-c3ccccn3)no2)c1", "survival and reproduction score": 4},
      {"smiles": "c1ccc2c(-c3nc(-c4ccncc4)no3)cccc2c1", "survival and reproduction score": 4},
      {"smiles": "CCc1nc(-c2ccc(-c3ccccc3)nc2OC)no1", "survival and reproduction score": 4},
      {"smiles": "Cc1cc(Br)ccc1OCc1nc(-c2ccncc2)no1", "survival and reproduction score": 4},
      {"smiles": "CC(C)CCC(=O)Nc1ccccc1-c1nc(-c2ccncc2)no1", "survival and reproduction score": 4},
      {"smiles": "COc1ccccc1-c1noc(-c2ccccc2)n1", "survival and reproduction score": 4},
      {"smiles": "CCSc1nnc(-c2ccc(Cl)cc2Cl)o1", "survival and reproduction score": "0 (active)"},
      {"smiles": "CC(C)C(=O)Nc1ccccc1-c1nc(-c2ccccc2)no1", "survival and reproduction score": 4},
      {"smiles": "C=CCSc1nnc(-c2ccc(Br)cc2)o1", "survival and reproduction score": "0 (active)"},
      {"smiles": "O=C(Nc1cccnc1)c1ccccc1-c1nc(-c2ccc(Cl)cc2)no1", "survival and reproduction score": 4},
      {"smiles": "Cn1c(SCc2nc(-c3ccccc3)no2)nnc1-c1ccco1", "survival and reproduction score": "0 (active)"},
      {"smiles": "COc1ccc(-c2noc(-c3ccccc3C)n2)cc1", "survival and reproduction score": "0 (active)"},
      {"smiles": "CCc1ccc(OCc2nc(-c3ccc(Cl)cc3)no2)cc1", "survival and reproduction score": 4},
      {"smiles": "Brc1ccc(OCc2nc(-c3cccnc3)no2)cc1", "survival and reproduction score": 4},
      {"smiles": "COc1ccc(-c2noc(COc3ccccc3C)n2)cc1", "survival and reproduction score": 4},
      {"smiles": "COc1ccc(-c2nnc(SCc3ccccc3)o2)cc1", "survival and reproduction score": 4},
      {"smiles": "COc1cccc(-c2noc(COc3ccccc3C)n2)c1", "survival and reproduction score": 4},
      {"smiles": "Cc1ccccc1-c1nnc(SCc2ccccc2)o1", "survival and reproduction score": 3},
      {"smiles": "COc1cccc(-c2noc(CSc3ccc(Cl)cc3)n2)c1", "survival and reproduction score": 4},
      {"smiles": "O=C(CSc1nnc(-c2ccccc2)o1)NC1CCCCC1", "survival and reproduction score": 4},
      {"smiles": "CCc1ccc(OCc2nc(-c3cccc(OC)c3)no2)cc1", "survival and reproduction score": 4},
      {"smiles": "COc1nc(C)ccc1-c1noc(-c2ccc(F)cc2)n1", "survival and reproduction score": 4},
      {"smiles": "Cc1cccc(-c2nnc(SCC(=O)NCCc3ccccc3)o2)c1", "survival and reproduction score": 4},
      {"smiles": "COc1nc(C)ccc1-c1noc(-c2ccccc2Br)n1", "survival and reproduction score": 4},
      {"smiles": "Fc1ccc(OCc2nc(-c3ccc(Br)cc3)no2)cc1", "survival and reproduction score": 3},
      {"smiles": "CC(=O)c1c(C)cc(C)c(CSc2nnc(-c3ccco3)o2)c1C", "survival and reproduction score": 4},
      {"smiles": "c1ccc(-c2noc(CSc3nc4ccccc4[nH]3)n2)cc1", "survival and reproduction score": 4},
      {"smiles": "COc1cccc(-c2nnc(SCc3ccccc3C)o2)c1", "survival and reproduction score": 4},
      {"smiles": "Cc1ccc(OC(C)c2nc(-c3ccncc3)no2)cc1C", "note": "(stereo not given)", "survival and reproduction score": 4},
      {"smiles": "Cc1cc(Cl)ccc1OCc1nc(-c2cccnc2)no1", "survival and reproduction score": 4},
      {"smiles": "COc1ccc(-c2nnc(SCc3csc(N)n3)o2)cc1", "survival and reproduction score": 4},
      {"smiles": "O=C(Nc1ccccc1-c1nc(-c2ccncc2)no1)c1ccc(Cl)cc1", "survival and reproduction score": 4},
      {"smiles": "COc1ccccc1-c1nnc(SCc2ccccc2C)o1", "survival and reproduction score": 4},
      {"smiles": "Cc1ccc(-c2nnc(SCC(=O)Nc3ccccc3)o2)cc1", "survival and reproduction score": 4},
      {"smiles": "Clc1ccccc1-c1noc(-c2cccnc2)n1", "survival and reproduction score": 4},
      {"smiles": "CCOc1ccc(-c2noc(-c3ccncc3)n2)cc1OC", "survival and reproduction score": 4},
      {"smiles": "CCOc1ccccc1-c1nc(-c2ccc(NC(=O)Cc3ccccc3OC)cc2)no1", "survival and reproduction score": 4},
      {"smiles": "Clc1cccc(OCc2nc(-c3cccs3)no2)c1", "survival and reproduction score": "0 (active)"}
    ]}
  ]
}
